Results filed as inconclusive are left out. Where a call stands in place of a potency, no number is given. Active and inactive are the calls of the source. The call rests on the fitted dose curve; in most records, active means well fitted inhibition curve with a large enough effect; inconclusive means small, poorly fitted or top-dose-only effect; inactive means no such curve, though single readings can be large or run the other way.

Results on 40 compounds are retold here after PubChem BioAssay (NCATS).
Potency means the concentration at half of the fitted maximal effect.

The experiment in a line: qHTS for Inhibitors of ATXN expression: Validation (AID 588378). Further: nearly all actives have a fitted effect of over 75% in size. The note with it: cell-based ATXN2 expression reporter assay, luminescence; series mostly up to 57.1 µM. An excerpt: Spinocerebellar ataxia type 2 (SCA2) is a multisystem neurodegenerative disease caused by a dominantly-acting mutation leading to expansion of a polyQ domain in the ataxin-2 protein (ATXN2). SCA2 patients develop progressive ataxia and later lose function in other neuronal systems. Prominent parkinsonian signs develop in some patients. Similar to many neurodegenerative disorders, no symptomatic or disease-modifying treatments are known.
The primary objective of project is to identify compounds inhibiting ATXN2 expression and to test them for efficacy in SCA2 mouse models. To this end, in a collaboration between Dr. Daniel Scoles and scientists at NCGC, a cell-based assay adapted to high-throughput screening has been developed to screen the NIH Molecular Libraries Small Molecule Repository (MLSMR).
NIH Chemical Genomics Center [NCGC]
NIH Molecular Libraries Probe Centers Network [MLPCN]
Assay Submitter (PI): Stefan Pulst and Daniel Scoles, University of Utah
4 ul of HEK293-ATXN2-FFLuc cell suspension (TBD cells/microL in phenol-red free DMEM) are dispensed into Greiner white solid bottom 1536-well assay plates, yielding a final well density of TBD cells/well. Plates are incubated for 2 hrs at 37 degrees C in 5% humidified CO2 to allow cell attachment. Compounds are then transferred via Kalypsys pin tool equipped with 1536-pin array (10nl slotted pins, V&P Scientific, San Diego, CA). In addition, duplicate serial dilutions of the control compounds ChemBridge 5553825, a previously identified ATXN2 expression inhibitor, and a known luciferase inhibitor, are pin-transferred. After incubation at 37 degrees C in 5% humidified CO2 for 24 hrs, CellTiter-Fluor reagent (1 ul) (Promega, Madison, WI) is then added and plates are incubated for 30 minutes, before being transferred to a ViewLux high-throughput CCD imager (PerkinElmer), wherein single end-point fluorescence measurements are acquired using the 405 nm excitation/525 nm emission filter set to assess cell viability. Next, Bright-Glo luciferase substrate detection reagent (3 ul) (Promega, Madison, WI) is added to each well and incubated for an additional 5 minutes. Luminescence is then measured on the ViewLux imager equipped with a clear emission filter using a 2 sec exposure.
(qHTS replaces the single test concentration by a dilution series.)
`NCCCCC(=O)O`: the Potency result was “inactive”.

Turning to `COc1ccc(NC(=O)/C=C/c2ccc(Cl)cc2)cc1`, the Potency result was “inactive”.

Consider `CN(C)c1ccc(/C=C2\C(=O)Nc3ccccc32)cc1`, for which the Potency entry is “inactive”.

Take `CCNC(=O)[C@H]1O[C@@H](n2cnc3c(N)nc(NCCc4ccc(CCC(=O)O)cc4)nc32)[C@H](O)[C@@H]1O`: the Potency entry is “inactive”.

`O=[N+]([O-])c1ccc(CSc2ncnc3c2ncn3[C@@H]2O[C@H](CO)[C@@H](O)[C@H]2O)cc1`: the Potency entry is “inactive”.

Turning to `C=CC(=O)c1ccc(CCCCCC)cc1`, the Potency entry is “inactive”.

On to `Nc1ncnc2c1ncn2[C@@H]1O[C@H](COP(=O)(O)CP(=O)(O)OP(=O)(O)O)[C@@H](O)[C@H]1O`, for which the Potency entry was “inactive”.

In the case of `CC(C)Cc1ccc([C@H](C)C(=O)O)cc1`, the Potency result is “inactive”.

Consider `CC1(C)CCC=[N+]1[O-]`, for which the Potency result is “inactive”.

In the case of `Cc1cc(NC2CCCCC2)nc(-n2nc(C)cc2C)n1`, the Potency entry was “inactive”.

On to `O=C(Nc1ccccc1)c1cc([N+](=O)[O-])ccc1Cl`, for which the Potency result was “inactive”.

With `CCCN(CC1CC1)c1nc(C)nc(Nc2c(Cl)cc(Cl)cc2Cl)c1Cl`, the Potency result is “inactive”.

Turning to `CCOC(=O)C1=C(C)NC(C)=C(C(=O)OCC)C1c1c(F)c(F)c(F)c(F)c1F`, the Potency result is “inactive”.

On to `N#C/C(=C\c1ccc(O)c(O)c1)C(=O)c1ccc(O)c(O)c1`, for which the Potency result was “inactive”.

In the case of `CCCCC/C=C\CC(O)/C=C/c1cccc(CC(O)CCCCO)n1` (stereo not given), the Potency entry is “inactive”.

As for `CN1CCc2ccccc2Cc2[nH]c3ccccc3c2CC1`, the Potency entry is “inactive”.

Take `O=c1[nH]c2cc([N+](=O)[O-])c([N+](=O)[O-])cc2[nH]c1=O`: the Potency result was “inactive”.

Consider `NC[C@@H]1O[C@H](C23CC4CC(CC(C4)C2)C3)Cc2c1ccc(O)c2O`, for which the Potency was 20 µM (active).

With `Nc1nc(Cl)nc2c1ncn2[C@@H]1O[C@H](COP(=O)(O)OP(=O)(O)OP(=O)(O)O)[C@@H](O)[C@H]1O`, the Potency result is “inactive”.

Turning to `Oc1cc2c(cc1O)CN(C(=S)NCCc1ccc(Cl)cc1)CCC2`, the Potency result was “inactive”.

Turning to `CN1CC(=O)N/C1=N/C(=O)Nc1cccc(Cl)c1`, the Potency result was “inactive”.

Take `CC(=O)N[C@H](C(=O)O)C(C)(C)SN=O`: the Potency result is “inactive”.

Regarding `NCCCCCCCCCCN`, the Potency entry is “inactive”.

For `CCCCCCCCc1ccc(-c2ccc(C(=O)O)cc2)cc1`, the Potency result was “inactive”.

As to `OC[C@H]1O[C@@H](n2cnc3c(NC4CCCCC4)ncnc32)[C@H](O)[C@@H]1O`, the Potency entry is “inactive”.

Take `CC1OC1P(=O)(O)O` (stereo not given): the Potency entry is “inactive”.

Turning to `O=C(Nc1cccc(C(=O)Nc2ccc(S(=O)(=O)O)c3cc(S(=O)(=O)O)cc(S(=O)(=O)O)c23)c1)Nc1cccc(C(=O)Nc2ccc(S(=O)(=O)O)c3cc(S(=O)(=O)O)cc(S(=O)(=O)O)c23)c1`, the Potency entry is “inactive”.

For `NO`, the Potency entry is “inactive”.

For `CC(=O)SCC[N+](C)(C)C`, the Potency entry was “inactive”.

As to `COc1ccccc1CNCCCCCCNCCCCCCCCNCCCCCCNCc1ccccc1OC`, the Potency result is “inactive”.

Turning to `NCCCS(=O)(=O)O`, the Potency entry is “inactive”.

`Oc1cc(O)cc(/C=C/c2ccc(O)c(O)c2)c1`: the Potency entry was “inactive”.

Regarding `CCCCC#Cc1nc(NC)c2ncn([C@@H]3O[C@H](CO)[C@@H](O)[C@H]3O)c2n1`, the Potency entry is “inactive”.

In the case of `O=C1NC(=O)/C(=C/c2ccc3nccnc3c2)S1`, the Potency entry was “inactive”.

Regarding `N#C/C(=C\c1ccc(O)c(O)c1)C(=O)NCc1ccccc1`, the Potency result is “inactive”.

Take `O=C1/C(=C/c2ccsc2)CC/C1=C\c1cccs1`: the Potency entry was “inactive”.

For `O=C(O)[C@@H]1C[C@@H](C(=O)O)N1`, the Potency result is “inactive”.

With `NC(CCCP(=O)(O)O)C(=O)O` (stereo not given), the Potency entry is “inactive”.

For `CNc1ncnc2c1ncn2[C@@H]1O[C@H](CO)[C@@H](O)[C@H]1O`, the Potency entry was “inactive”.

Turning to `N[C@@H](CC(=O)O)C(=O)O`, the Potency entry is “inactive”.
